Inconclusive results are not listed. Activity calls are given as the source filed them. Calls come from the whole dose curve; as a rule, active = well fitted curve in the direction sought with a large enough effect; inconclusive = small, poorly fitted or top-dose-only effect, or another doubt; inactive = no such curve, though single readings can be large; an effect the other way counts as inactive or inconclusive.
system: not listed separately; assay: qHTS to identify inhibitors of the type 1 interferon - major histocompatibility complex class I in skeletal muscle: primary screen against the NCATS Mechanism Interrogation Plate v5.0 (MIPE) Libary (AID 1347411); conditions: iHSKM cells + IFN-b, HiBiT-tagged MHC-I luminescence, 24 h; series mostly up to 45.8 µM; activity change, negative = inhibition: at the top concentration; note: nearly all actives have a fitted effect of over 65% in size; note: potency is the fitted concentration of half-maximal effect;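 for activity change, negative = inhibition: plate controls were vehicle for no effect and reference inhibitor for full effect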
Outline: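 Luminescence from CRISPR HiBit-tagged endogenous HLA-B in human myoblasts reported MHC class I level after 24 h of IFN-beta (4 ng/ml) plus compound. Compounds ran as 11-point 1:3 series, top 46 uM final.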

SMILES	Potency	activity change, negative = inhibition
Cc1nc(N)sc1-c1ccnc(Nc2ccc(N3CCOCC3)cc2)n1	3.7 µM (active)	
c1ccc2c(Cc3c[nH]c4ccccc34)c[nH]c2c1		-8.37% (inactive)
O=C(O)c1ccccc1C(=O)Nc1ccc(-c2ccccc2)cc1	29.4 µM (active)	
N#Cc1ccc(NC(=O)Nc2ccccc2Br)c2n[nH]nc12		-21.6% (inactive)
COc1cccc2c1CCCC2CCCN1CCN(C2CCCCC2)CC1 (stereo unspecified)		39.3% (inactive)
CS(=O)(=O)N(Cc1ccco1)CC(O)Cn1c2ccccc2c2ccccc21 (stereo unspecified)		-8.49% (inactive)
CNC(=O)c1ccc2cc(C3(O)CCn4cncc43)ccc2c1 (stereo unspecified)		8.29% (inactive)
N#CC1(c2ccc(NC(=O)c3cccnc3NCc3ccncc3)cc2)CCCC1		-5.65% (inactive)
CCOC(=O)C1=C(N)Oc2ccc(Br)cc2C1C(C#N)C(=O)OCC (stereo unspecified)		-14.5% (inactive)
CC1(C)CCC(CN2CCN(c3ccc(C(=O)NS(=O)(=O)c4ccc(NCC5CCOCC5)c([N+](=O)[O-])c4)c(Oc4cnc5[nH]ccc5c4)c3)CC2)=C(c2ccc(Cl)cc2)C1		-11.8% (inactive)
O=C(Nc1cc(Cl)cc2c1[nH]c1cnccc12)c1cccnc1		-53.1% [at 15.5 µM] (inactive)
COCCOc1nc(-c2ccc(Cl)c(Cl)c2)n(-c2ccc(NC(=O)CCl)cc2)n1	5.23 µM (active)	
O=C(O)c1cc(O)c2c(c1)C(=O)c1cccc(O)c1C2=O		-7.9% (inactive)
C=C1C(=O)OC(CCCCCCCC)C1C(=O)O (stereo unspecified)	18.6 µM (active)	
Nc1ncnc2ccccc12		-9.59% (inactive)
CN[C@@H](C)C(=O)N[C@H]1CN(C(=O)CC(C)C)CC[C@H]2CC[C@@H](C(=O)NC(c3ccccc3)c3ccccc3)N2C1=O		-13.4% (inactive)
O=c1cc(-c2cccc3c2Sc2ccccc2S3)oc(N2CCOCC2)c1		-18.2% (inactive)
NC(=O)[C@@H](CCC(F)(F)F)N(Cc1ccc(-c2ncon2)cc1F)S(=O)(=O)c1ccc(Cl)cc1		-19.8% (inactive)
Cc1cnc(C(=O)O)c[n+]1[O-]		-11.2% (inactive)
C[C@H](NC(=O)c1sccc1OCc1ccc(Cl)cc1)c1ccccc1		-26.4% (inactive)
COc1cc2c(cc1OC)CN(CCc1ccc(NC(=O)c3cc(OC)c(OC)cc3NC(=O)c3cnc4ccccc4c3)cc1)CC2		-0.643% (inactive)
CCNc1cc(NC2CCC(O)CC2)nc(Nc2ccc3c(ccn3Cc3ccccc3)c2)n1 (stereo unspecified)		-5.26% (inactive)
CC(C)(C)Cn1c(N)nc2ccc(-c3[nH]c(C(C)(C)C)nc3-c3ccc(F)cc3)nc21		-19.2% (inactive)
CC(C)[C@H](CO)Nc1nc(Nc2ccc(C(=O)O)c(Cl)c2)c2ncn(C(C)C)c2n1		-11.5% (inactive)
O=C(Nc1c(Cl)cncc1Cl)c1ccc(OC(F)F)c(OCC2CC2)c1		-7.03% (inactive)
CCCCCCCCCCCC1=C(O)C(=O)C=C(O)C1=O		-11.1% (inactive)
O=c1cc(N2CCOCC2)oc2c(-c3cccc4c3sc3ccccc34)cccc12		-9.63% (inactive)
C[C@]12CCC3c4ccc(O)cc4CCC3C1CCC2=O (stereo partly specified)		-27.6% (inactive)
COC1CCC(N(C(=O)C2CCC(C)CC2)c2cc(C3=CCCCC3)sc2C(=O)O)CC1 (stereo unspecified)		-5.12% (inactive)
Cc1c(NC(=O)c2ccc(C(C)(C)C)cc2)cccc1-c1cn(C)c(=O)c(Nc2ccc(C(=O)N3CCOCC3)cc2)n1		-11.8% (inactive)

target: Protein phosphatase 1D (Homo sapiens) (UniProt O15297); assay: RapidFire Mass Spectrometry qHTS Assay for Modulators of WT P53-Induced Phosphatase 1 (WIP1) (AID 1347424); conditions: WIP1 dephosphorylation of phosphopeptide, RapidFire MS; series mostly up to 63 µM; activity change, negative = inhibition: at the top concentration;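 note: amount of dephosphorylated VEPPL-S-QETFS peptide product formed by WIP1; plate controls were DMSO wells for no effect and GSK830371 inhibitor control at 10 µM for full effect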
Sequence (O15297 whole entry, looked up): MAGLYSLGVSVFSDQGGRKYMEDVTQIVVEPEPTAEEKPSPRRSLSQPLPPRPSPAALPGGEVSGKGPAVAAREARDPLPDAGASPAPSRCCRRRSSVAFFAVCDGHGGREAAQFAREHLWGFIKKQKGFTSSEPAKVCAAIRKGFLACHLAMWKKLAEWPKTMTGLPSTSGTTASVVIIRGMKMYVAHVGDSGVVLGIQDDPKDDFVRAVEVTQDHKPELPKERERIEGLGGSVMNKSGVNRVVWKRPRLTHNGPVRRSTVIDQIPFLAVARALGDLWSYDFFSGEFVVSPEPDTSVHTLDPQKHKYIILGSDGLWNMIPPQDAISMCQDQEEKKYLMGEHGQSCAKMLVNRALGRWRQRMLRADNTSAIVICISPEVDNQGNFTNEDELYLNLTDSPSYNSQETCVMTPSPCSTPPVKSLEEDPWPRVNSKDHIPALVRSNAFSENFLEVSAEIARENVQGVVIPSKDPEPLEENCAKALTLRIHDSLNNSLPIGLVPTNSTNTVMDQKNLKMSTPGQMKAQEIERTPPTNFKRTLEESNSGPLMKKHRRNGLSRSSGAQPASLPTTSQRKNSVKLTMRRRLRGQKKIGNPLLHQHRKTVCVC
Outline: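 RapidFire mass spectrometry measured dephosphorylated peptide after 5 min room-temperature reaction of 2 uM VEPPL-pS-QETFS with 10 nM WIP1 (50 mM Tris-HCl pH 7.5, 30 mM MgCl2, 0.1 mM EGTA, BSA), following 1 hr compound preincubation; 1 uM isotope-labelled product standard.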

SMILES	activity change, negative = inhibition
CC(=O)Oc1cc2c(s1)CCN(C(C(=O)C1CC1)c1ccccc1F)C2 (stereo unspecified)	-13.1% (inactive)
CC(C)OC(=O)C(C)(C)Oc1ccc(C(=O)c2ccc(Cl)cc2)cc1	20.1% (inactive)
O=c1[nH]cnc2c1ncn2[C@H]1CC[C@@H](CO)O1	0.302% (inactive)

target: Protein phosphatase 1D (Homo sapiens) (UniProt O15297); assay: Rhodamine-PBP qHTS Assay for Modulators of WT P53-Induced Phosphatase 1 (WIP1) (AID 1347425); conditions: recombinant WIP1, Rhodamine-PBP phosphate fluorescence, real-time; series mostly up to 57.5 µM; activity change, negative = inhibition: at the top concentration; note: % of control where 0% means no effect
Outline: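 Steps: enzyme with Rh-PBP sensor and compounds, room-temperature incubation of 1 hr, baseline read, addition of VEPPL-pS-QETFS (10 uM final), kinetic fluorescence reads at 525/598 nm. Activity equals final minus baseline signal.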

SMILES	activity change, negative = inhibition
CC(=O)Oc1cc2c(s1)CCN(C(C(=O)C1CC1)c1ccccc1F)C2 (stereo unspecified)	-4.79% (inactive)
CC(C)OC(=O)C(C)(C)Oc1ccc(C(=O)c2ccc(Cl)cc2)cc1	13.5% (inactive)
O=c1[nH]cnc2c1ncn2[C@H]1CC[C@@H](CO)O1	15.3% (inactive)

— PubChem BioAssay (NCATS)
